This is an account of results in PubChem BioAssay (Tox21).

Where “and” joins values, the source holds several entries; their conditions need not be identical. Equal values may be shown once. Inconclusive results are not listed. Calls of active or inactive are those of the source. Calls come from the whole dose curve; as a rule, active = well fitted inhibition curve with a large enough effect in the repeat runs; inconclusive = weak or mixed curves; inactive = no such curve, though single readings can be large or run the other way.
% is set by controls: 0 for no effect and ±100 for the full control effect; potency is the fitted concentration of half-maximal effect.

Cytochrome P450 2C9 (Homo sapiens), sequence (P11712 whole entry, looked up): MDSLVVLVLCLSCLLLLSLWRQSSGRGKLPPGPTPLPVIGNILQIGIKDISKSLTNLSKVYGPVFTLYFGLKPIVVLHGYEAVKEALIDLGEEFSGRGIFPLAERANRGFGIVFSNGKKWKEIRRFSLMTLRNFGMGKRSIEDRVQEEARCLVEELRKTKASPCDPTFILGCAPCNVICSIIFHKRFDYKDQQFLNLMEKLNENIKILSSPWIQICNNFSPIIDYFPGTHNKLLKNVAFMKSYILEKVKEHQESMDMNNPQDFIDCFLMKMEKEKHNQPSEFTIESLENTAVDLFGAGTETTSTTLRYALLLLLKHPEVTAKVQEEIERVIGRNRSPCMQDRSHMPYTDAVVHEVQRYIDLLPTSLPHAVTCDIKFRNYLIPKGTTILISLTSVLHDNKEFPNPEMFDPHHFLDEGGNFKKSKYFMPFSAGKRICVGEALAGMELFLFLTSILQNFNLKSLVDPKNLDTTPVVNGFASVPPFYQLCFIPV
Cytochrome P450 2C19 (Homo sapiens), sequence (P33261 whole entry, looked up): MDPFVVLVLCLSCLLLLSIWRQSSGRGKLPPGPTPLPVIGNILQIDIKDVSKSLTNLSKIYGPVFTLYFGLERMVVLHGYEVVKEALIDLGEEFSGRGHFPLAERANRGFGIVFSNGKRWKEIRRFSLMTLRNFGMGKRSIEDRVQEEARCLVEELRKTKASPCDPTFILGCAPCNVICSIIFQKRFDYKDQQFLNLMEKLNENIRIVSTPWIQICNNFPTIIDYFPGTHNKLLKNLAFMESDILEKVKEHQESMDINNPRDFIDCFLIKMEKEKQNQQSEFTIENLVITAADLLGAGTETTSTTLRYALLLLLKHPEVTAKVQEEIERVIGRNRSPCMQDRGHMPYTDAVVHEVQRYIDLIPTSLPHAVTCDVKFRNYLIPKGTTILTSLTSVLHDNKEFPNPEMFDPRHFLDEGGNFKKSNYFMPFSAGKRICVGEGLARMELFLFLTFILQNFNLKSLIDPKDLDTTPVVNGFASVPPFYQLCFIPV

For one experiment, the target named is Cytochrome P450 2D6 (Homo sapiens) (UniProt P10635). In words: Cytochrome P450 Family 2 Subfamily D Member 6 (CYP2D6) small molecule antagonists: luciferase reporter qHTS assay (AID 1671196). Note: nearly all actives have a fitted effect of over 50% in size. Conditions: P450-Glo CYP2D6 enzyme assay, luciferin luminescence, 1 h; series mostly up to 115 µM; activity change, negative = inhibition: at the top concentration. In a few lines: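 Chemicals tested for interference with CYP2D6 activity; proluciferin substrate, NADPH regeneration, 1 h at room temperature, luminescent detection.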
Cytochrome P450 2D6 (Homo sapiens), sequence (P10635 whole entry, looked up): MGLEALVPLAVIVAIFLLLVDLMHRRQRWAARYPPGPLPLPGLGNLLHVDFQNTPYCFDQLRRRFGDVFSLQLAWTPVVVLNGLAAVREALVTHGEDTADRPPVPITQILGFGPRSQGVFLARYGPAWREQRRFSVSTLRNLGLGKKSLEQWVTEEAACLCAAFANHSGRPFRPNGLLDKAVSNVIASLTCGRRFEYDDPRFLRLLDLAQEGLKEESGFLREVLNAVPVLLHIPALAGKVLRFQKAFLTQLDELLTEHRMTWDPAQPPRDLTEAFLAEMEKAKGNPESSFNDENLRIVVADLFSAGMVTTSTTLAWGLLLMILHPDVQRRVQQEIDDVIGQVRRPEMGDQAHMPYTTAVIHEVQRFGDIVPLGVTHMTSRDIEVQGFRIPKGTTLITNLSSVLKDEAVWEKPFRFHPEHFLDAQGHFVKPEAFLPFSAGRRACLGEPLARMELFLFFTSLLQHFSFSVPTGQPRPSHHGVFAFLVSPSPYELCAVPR
On to `Cc1cc(C)c(C2=C(OC(=O)CC(C)(C)C)C3(CCCC3)OC2=O)c(C)c1`, for which the “activity change, negative = inhibition” value is -15.9% (inactive). On the same count and under the same terms, under `Cn1cc(C2=C(c3cn(C4CCN(Cc5ccccn5)CC4)c4ccccc34)C(=O)NC2=O)c2ccccc21` stands -11.5% [at 53 µM] (inactive). Turning to `C[CH2][Hg][N]1C(=O)C2C(C1=O)C1(Cl)C(Cl)=C(Cl)C2(Cl)C1(Cl)Cl` (configuration not stated), the Potency was 16.9 µM (active).

Turning to `[CH3][Hg][Cl]`, the “activity change, negative = inhibition” value is -18.3% (inactive). The same measure, in the same setting: as for `C=CC(=O)OCCCCOC(=O)C=C`, the figure is -6.85% (inactive).

In the case of `Clc1ccc(C(c2ccccc2Cl)C(Cl)(Cl)Cl)cc1` (configuration not stated), the “activity change, negative = inhibition” value was -10.3% [at 53 µM] (inactive).

Turning to `CC(=O)c1cc(C(C)(C)C)cc2c1CCC2(C)C`, the “activity change, negative = inhibition” value is 1.13% (inactive). Same read-out and setting: under `Cc1ccc(CCl)cc1` stands -8.28% (inactive). In the case of `O=[N+]([O-])c1c2ccccc2cc2ccccc12`, the Potency was 2.22 µM (active).

`Oc1c(Cl)c(Cl)cc(Cl)c1Cl`: the “activity change, negative = inhibition” value was 3.03% (inactive). Take `CCCN(CCC)CCc1c[nH]c2ccccc12`: the Potency is 0.351 µM (active). Take `BrCC(Br)c1ccccc1` (configuration not stated): the Potency is 12.6 µM (active). On the same count and under the same terms, under `COC12CC[C@@]3(C[C@@H]1C(C)(O)C(C)(C)C)[C@H]1Cc4ccc(O)c5c4[C@@]3(CCN1CC1CC1)[C@H]2O5` (some centres not stated) stands 2.23 µM (active). Consider `C[C@@H]1O[C@@H](O[C@@H]2C=C3CC[C@@H]4[C@H](CC[C@]5(C)[C@@H](c6ccc(=O)oc6)CC[C@]45O)[C@@]3(C)CC2)[C@H](O)[C@H](O)[C@H]1O`, for which the “activity change, negative = inhibition” value was -13.7% [at 53 µM] (inactive).

As to `N#CC(Cl)Cl`, the Potency was 61.6 µM (active).

A further experiment concerns the target Cytochrome P450 2C19 (Homo sapiens) (UniProt P33261). Put plainly: Cytochrome P450 Family 2 Subfamily C Member 19 (CYP2C19) small molecule antagonists: luciferase reporter qHTS assay (AID 1671197). Note: nearly all actives have a fitted effect of over 65% in size. Conditions: P450-Glo CYP2C19 enzyme, luciferin luminescence, 1 h; series mostly up to 115 µM; activity change, negative = inhibition: at the top concentration. An outline of the steps:
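CYP2C19 P450-Glo, 1536-well qHTS. Cpd + enzyme/proluciferin substrate 10 min RT; + NADPH regen, 37C 1 h; stop with luciferin detection reagent, 20 min RT, luminescence (RLU). Pos ctrl ketoconazole.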
In general terms: In a reporter assay the amount or activity of a reporter protein is the signal.
Consider `Brc1c(Br)c(Br)c(Oc2c(Br)c(Br)c(Br)c(Br)c2Br)c(Br)c1Br`, for which the activity change, negative = inhibition was 12.5% [at 23.6 µM] (inactive).

Turning to `CCCCOP(=O)(CCCC)OCCCC`, the Potency is 11.2 µM (active).

As to `C[C@@H](Oc1ccc(Cl)cc1Cl)C(=O)O`, the “activity change, negative = inhibition” value was -3.71% (inactive).

On to `CC[C@H](C)[C@H]1O[C@]2(C=C[C@@H]1C)C[C@@H]1C[C@@H](C/C=C(\C)[C@@H](O[C@H]3C[C@H](OC)[C@@H](O[C@H]4C[C@H](OC)[C@@H](O)[C@H](C)O4)[C@H](C)O3)[C@@H](C)/C=C/C=C3\CO[C@@H]4[C@H](O)C(C)=C[C@@H](C(=O)O1)[C@]34O)O2`, for which the Potency is 21 µM (active). On to `ClCCN1CCOCC1`, for which the “activity change, negative = inhibition” value is -6.51% (inactive). Consider `Cc1cc(C(C)(C)c2cc(C)c(O)c(C)c2)cc(C)c1O`, for which the Potency is 1.22 µM (active).

On to `O=[N+]([O-])c1cc(Cl)ccc1Cl`, for which the “activity change, negative = inhibition” value was -6.15% (inactive). On the same count and under the same terms, as for `ClC1=C(Cl)[C@]2(Cl)[C@@H]3[C@@H](Cl)[C@@H](Cl)C[C@@H]3[C@@]1(Cl)C2(Cl)Cl`, the figure is -12.1% (inactive). For the molecule `C=CC(=O)OCC(COC(=O)C=C)(COC(=O)C=C)COC(=O)C=C`, the Potency is 17.8 µM (active).

For the molecule `Oc1ccc(C(c2ccc(O)cc2)(C(F)(F)F)C(F)(F)F)cc1`, the Potency was 5 µM (active) and 2.83 µM (active).

As to `CC1(C)C(/C=C(\Cl)C(F)(F)F)C1C(=O)OC(C#N)c1cccc(Oc2ccccc2)c1` (configuration not stated), the Potency is 8.09 µM (active).

As to `Nc1ccc([N+](=O)[O-])cc1Cl`, the “activity change, negative = inhibition” value is -2.12% (inactive). `Cc1cc(N=Nc2ccccc2C)ccc1N`: the Potency was 5.64 µM (active) and 8.94 µM (active). On the same count and under the same terms, under `CCOP(=S)(OCC)SCS(=O)(=O)CC` stands 5.64 µM (active).

As to `CC(C)(C)c1ccc(CSc2cnn(C(C)(C)C)c(=O)c2Cl)cc1`, the Potency was 7.96 µM (active). Turning to `CC(O)C#N` (configuration not stated), the “activity change, negative = inhibition” value is -1.25% (inactive). In the case of `COc1cc(C=O)cc2c1[C@H](COC(N)=O)[C@]1(OC(C)=O)ON2C[C@H]2[C@@H]1N2C(C)=O`, the “activity change, negative = inhibition” value was 10.9% (inactive). The same measure, in the same setting: as for `O=C(CCl)Nc1ccccc1`, the figure is -11.5% (inactive); as for `Oc1cc(Cl)c(Cl)c(Cl)c1`, 35.5% (inactive); as for `CC(=[OH+])/C=C(/C)[O-].CC(=[OH+])/C=C(\C)[O-].CC(=[OH+])/C=C(\C)[O-].[Fe]`, 10.7% (inactive). As to `ClC(Cl)=C(c1ccc(Cl)cc1)c1ccc(Cl)cc1`, the Potency was 409 nM (active) and 710 nM (active).

Consider `NNC(=O)c1ccccc1`, for which the Potency was 41 µM (active).

`Nc1ccc(Cc2ccc(N)c(Cl)c2)cc1Cl`: the Potency was 6.86 µM (active).

Another experiment concerns the target Cytochrome P450 2C9 (Homo sapiens) (UniProt P11712). In words: Cytochrome P450 Family 2 Subfamily C Member 9 (CYP2C9) small molecule antagonists: luciferase reporter qHTS assay (AID 1671198). Note: nearly all actives have a fitted effect of over 50% in size. Conditions: P450-Glo CYP2C9 enzyme assay, luciferin luminescence; series mostly up to 115 µM; activity change, negative = inhibition: at the top concentration. An outline of the steps:
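Enzyme-substrate mix preincubated with compound 10 min at room temperature; reaction started with NADPH regeneration solution, 1 h 37C. Luminescent luciferin product read after 20 min detection reagent.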
With `Brc1c(Br)c(Br)c(Oc2c(Br)c(Br)c(Br)c(Br)c2Br)c(Br)c1Br`, the activity change, negative = inhibition was -7.81% [at 23.6 µM] (inactive). For the molecule `CCCCOP(=O)(CCCC)OCCCC`, the Potency is 31.7 µM (active). As to `C[C@@H](Oc1ccc(Cl)cc1Cl)C(=O)O`, the “activity change, negative = inhibition” value was -23.4% (inactive).

As for `C[CH2][Hg][N]1C(=O)C2C(C1=O)C1(Cl)C(Cl)=C(Cl)C2(Cl)C1(Cl)Cl` (configuration not stated), the Potency is 13.5 µM (active). On the same count and under the same terms, as for `CC[C@H](C)[C@H]1O[C@]2(C=C[C@@H]1C)C[C@@H]1C[C@@H](C/C=C(\C)[C@@H](O[C@H]3C[C@H](OC)[C@@H](O[C@H]4C[C@H](OC)[C@@H](O)[C@H](C)O4)[C@H](C)O3)[C@@H](C)/C=C/C=C3\CO[C@@H]4[C@H](O)C(C)=C[C@@H](C(=O)O1)[C@]34O)O2`, the figure is 10.5 µM (active). On to `ClCCN1CCOCC1`, for which the “activity change, negative = inhibition” value was -2.73% (inactive). Consider `Cc1cc(C(C)(C)c2cc(C)c(O)c(C)c2)cc(C)c1O`, for which the Potency is 3.07 µM (active).

In the case of `O=[N+]([O-])c1cc(Cl)ccc1Cl`, the “activity change, negative = inhibition” value was 2.35% (inactive). The same measure, in the same setting: under `ClC1=C(Cl)[C@]2(Cl)[C@@H]3[C@@H](Cl)[C@@H](Cl)C[C@@H]3[C@@]1(Cl)C2(Cl)Cl` stands -4.12% (inactive).

Regarding `C=CC(=O)OCC(COC(=O)C=C)(COC(=O)C=C)COC(=O)C=C`, the Potency was 14.2 µM (active). Same read-out and setting: under `Oc1ccc(C(c2ccc(O)cc2)(C(F)(F)F)C(F)(F)F)cc1` stands 3.16 µM (active) and 2 µM (active).

As to `CC1(C)C(/C=C(\Cl)C(F)(F)F)C1C(=O)OC(C#N)c1cccc(Oc2ccccc2)c1` (configuration not stated), the Potency is 8.09 µM (active). In the case of `Nc1ccc([N+](=O)[O-])cc1Cl`, the “activity change, negative = inhibition” value is 10.8% (inactive). Turning to `Cc1cc(N=Nc2ccccc2C)ccc1N`, the Potency is 5.03 µM (active) and 5.64 µM (active).

Regarding `CCOP(=S)(OCC)SCS(=O)(=O)CC`, the Potency is 12.6 µM (active). Still for that read-out and setting: as for `CC(C)(C)c1ccc(CSc2cnn(C(C)(C)C)c(=O)c2Cl)cc1`, the figure is 6.33 µM (active).

As for `CC(O)C#N` (configuration not stated), the “activity change, negative = inhibition” value was -1.48% (inactive). On to `COc1cc(C=O)cc2c1[C@H](COC(N)=O)[C@]1(OC(C)=O)ON2C[C@H]2[C@@H]1N2C(C)=O`, for which the “activity change, negative = inhibition” value was -15.4% (inactive). The same measure, in the same setting: under `O=C(CCl)Nc1ccccc1` stands 8.22% (inactive).

For `Oc1cc(Cl)c(Cl)c(Cl)c1`, the “activity change, negative = inhibition” value was 47.3% (inactive). Still for that read-out and setting: under `CC(=[OH+])/C=C(/C)[O-].CC(=[OH+])/C=C(\C)[O-].CC(=[OH+])/C=C(\C)[O-].[Fe]` stands 2.57% (inactive).

Consider `ClC(Cl)=C(c1ccc(Cl)cc1)c1ccc(Cl)cc1`, for which the Potency is 14.5 µM (active) and 12.6 µM (active). Still for that read-out and setting: as for `NNC(=O)c1ccccc1`, the figure is 41 µM (active). Same read-out and setting: as for `Nc1ccc(Cc2ccc(N)c(Cl)c2)cc1Cl`, the figure is 61.2 µM (active).
